Bioassay records: PubChem BioAssay, National Center for Advancing Translational Sciences (NCATS)
SARS PLpro yeast: inhibitors of SARS-CoV papain-like protease in yeast; S. cerevisiae expressing SARS-CoV PLpro, growth rescue; hit rate 0.19% among 330,000; Potency, µM (series often up to 32.9 µM), usual class: activators; AID 485353; also: nearly all actives have a fitted effect of over 55% in size
NS1 inh: inhibitors of influenza NS1 protein function; Potency, µM (series often up to 46.1 µM); hit rate 0.4% among 270,000; AID 2326; also: actives are rising curves; nearly all actives have a fitted effect of over 50% in size
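In this qHTS, NS1 from influenza A is expressed in budding yeast, where it slows growth. Cells are switched from glucose to 2% galactose medium (pH 6.0, -URA), treated with compound, and growth recovery is read at OD600.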
Pf growth 48h: P. falciparum growth inhibition at 48 hours (one generation); hit rate 5.9% among 310,000; Potency, µM (titrated, usually from 28.7 µM), actives largely listed as inhibitors; P. falciparum luciferase growth in erythrocytes, 48 h; AID 504832; active = well fitted inhibition curve with a large enough effect; inconclusive = small, poorly fitted or top-dose-only effect, or another doubt; inactive = no such curve, though single readings can be large or run the other way
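Luminescence readout; reporter = integrated firefly luciferase in P. falciparum. RBC culture at 2% hematocrit, 0.1% parasitemia final, 37 C/5% CO2; decreased signal taken as growth inhibition.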
Pf growth 96h: P. falciparum growth inhibition at 96 hours. P. falciparum luciferase reporter growth, 96 h. hit rate 6.9% among 320,000. Potency, µM (highest dose often 28.7 µM), most hits filed as inhibitors; active = well fitted inhibition curve with a large enough effect; inconclusive = small, poorly fitted or top-dose-only effect, or another doubt; inactive = no such curve, though single readings can be large or run the other way
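Readout is luminescence from an integrated firefly luciferase in P. falciparum. Red cells, 2% hematocrit and 0.05% parasitemia final, were cultured with compound through two parasite generations (96 hours) at 37 C, 5% CO2.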
NS1 inh valid: validation of influenza NS1 protein function inhibitors; shares compounds with NS1 inh; influenza NS1 function cell assay, 15-point titration; activity change, negative = inhibition, % at 32.9 µM; 1,400 tested, under 10 active; AID 492980
PR8 titer: reduces influenza A/PR/8/34 replication in MDCK cells; shares compounds with NS1 inh; MDCK infected influenza A/PR/8/34, virus titer TCID50; stronger effect = lower value; virus titer (log TCID50), log10 TCID50 at 5 µM; hit rate 30% among 95; call rule not given here
Large screens that a line does not name were inactive (follow-up assays come after a bar, where shown); ! = not confirmed by another sample. This is a sample that favours compounds with a hit; in the whole collection about 10% have one here. Unless noted, calls follow the shape of the full dose curve.

N#CC1=C(N)NC(SCC(=O)O)=C(C#N)C12CCCC2	NS1 inh 2.24µM | NS1 inh valid inactive
C=CCn1c(SCC(=O)NCC2CCCO2)nc2scc(-c3ccccc3)c2c1=O (configuration not stated)	Pf growth 48h inconclusive
COc1ccc(N2C(=O)N3[C@H](c4cccc(C)c4)[C@@H]4C(=O)N(Cc5ccccc5)C(=O)[C@@H]4[C@]3(Cc3ccccc3)C2=O)cc1	NS1 inh 14.1µM, Pf growth 48h inconclusive, Pf growth 96h 4.65µM | NS1 inh valid inactive | PR8 titer 7.5
C=CCN1C(=O)c2ccc(C(=O)NCC(=O)Nc3c(C)cc(C)cc3C)cc2C1=O	none (no result: NS1 inh)
CC(=O)c1cccc(NC(=O)N2CCCC2C(=O)NCc2ccc(C)cc2)c1 (configuration not stated)	none
CCOc1ccc(NC(=S)N2CCc3cc(OC)c(OC)cc3C2COc2ccc3c(C)cc(=O)oc3c2)cc1 (configuration not stated)	SARS PLpro yeast inconclusive, NS1 inh 11µM, Pf growth 48h inconclusive, Pf growth 96h inconclusive | NS1 inh valid inactive
Cn1c2ccccc2c2cc(/C=C(\NC(=O)c3ccccc3)C(=O)O)ccc21	none
CCc1cccc(C)c1NC(=O)CCCSc1nc2ccccc2s1	Pf growth 48h inconclusive, Pf growth 96h inconclusive
Cc1ccc(-c2cc(N)n(Cc3ccc(Cl)cc3)n2)cc1	NS1 inh 5.01µM, Pf growth 96h inconclusive | NS1 inh valid inactive
O=C(CCC(=O)N(CC(=O)NC1CCCCC1)Cc1cccs1)Nc1nccs1	NS1 inh 6.31µM | NS1 inh valid inactive
CC(C)Cn1c(N)c(C(=O)COC(=O)c2ccc3ccccc3n2)c(=O)n(C)c1=O	NS1 inh 10µM, Pf growth 96h 4.15µM | NS1 inh valid inactive
CCCCn1c(N)c(N(CC(C)C)C(=O)CSCc2c(C)noc2C)c(=O)[nH]c1=O	Pf growth 96h inconclusive (no result: NS1 inh)
O=C(O)c1ccccc1-c1ccccc1C(=O)Nc1ccccc1-c1ccccc1	NS1 inh 10µM (no result: SARS PLpro yeast) | NS1 inh valid inactive
O=C(CONS(=O)(=O)c1ccc(Cl)cc1)NCCNc1ncc(C(F)(F)F)cc1Cl	none
CC(C)c1ccc(N(C(=O)c2snc(C(N)=O)c2N)C(C(=O)NCC2CCCO2)c2ccc(N(C)C)cc2)cc1 (configuration not stated)	SARS PLpro yeast inconclusive, Pf growth 48h inconclusive
COC(=O)C1=C(c2ccc(-c3ccccc3)c(F)c2)C[C@@H]2CC[C@H]1N2C(=O)NC(C)C	Pf growth 48h inconclusive, Pf growth 96h inconclusive (no result: NS1 inh)
CN(c1ccc(C(=O)COC(=O)C2CC2)cc1)S(C)(=O)=O	none (no result: NS1 inh, Pf growth 48h, Pf growth 96h)
Cc1ccn2c(c1)nc(=S)n2C(=O)c1ccco1	none
O=C(Nc1ccccc1Cl)Oc1ccc2ccccc2c1	NS1 inh inconclusive | NS1 inh valid inactive
O=C(c1ccco1)N1CCN(c2ncnc3c(-c4ccc(Cl)cc4)nsc23)CC1	none
NC(N)=N/N=C/c1ccccc1	none (no result: Pf growth 48h)
COc1cc(C(=O)NC2CCCC2)c(Br)c(OC)c1OC	none
Cc1ccc2c(c1)C(c1ccccc1)N(C(=O)C(C)C)CC(=O)N2 (configuration not stated)	NS1 inh inconclusive, Pf growth 96h inconclusive | NS1 inh valid inactive
O=C(Nc1ccc(-c2cc3ccccc3oc2=O)c(Cl)c1)c1cccnc1	NS1 inh 2.2µM | NS1 inh valid inactive
CC(C)(C)NC(=O)C(c1ccsc1)N(CCc1ccccc1)C(=O)Cn1nnc2ccccc21 (configuration not stated)	NS1 inh inconclusive, Pf growth 48h inconclusive, Pf growth 96h inconclusive | NS1 inh valid inactive
Cc1cc(-c2csc(NC(=O)c3ccc(=O)[nH]c3)n2)c(C)n1Cc1ccco1	Pf growth 96h inconclusive
CC1CC(C)CN(CCCNC(=O)c2ccc3c(c2)ncn3C2CCCC2)C1 (configuration not stated)	NS1 inh inconclusive, Pf growth 48h inconclusive, Pf growth 96h 10.4µM | NS1 inh valid inactive
COC(=O)c1ccc(COC(=O)CNS(=O)(=O)c2ccc(C)cc2)cc1	none (no result: NS1 inh)
COc1ccc(CCNc2ccc(C(CC(N)=O)NC(=O)c3cc(OC)ccc3OC)cc2[N+](=O)[O-])cc1 (configuration not stated)	Pf growth 48h inconclusive, Pf growth 96h inconclusive
COc1ccc2c(c1)nc(NCCO)n2C	NS1 inh 3.5µM | NS1 inh valid inactive
CCCCn1c(SCC(=O)N2c3ccccc3Sc3ccccc32)nc2c1c(=O)n(C)c(=O)n2C	NS1 inh 11µM, Pf growth 48h 1.7µM (no result: Pf growth 96h) | NS1 inh valid inactive
CCOC(=O)C1=C(C)Nc2sc(C(=O)c3ccc(C)cc3)c(N)c2C1c1ccc(C(=O)OC)cc1 (configuration not stated)	NS1 inh 10µM, Pf growth 48h 11.7µM, Pf growth 96h 5.22µM | NS1 inh valid inactive
O=C(Nc1ccccc1)N1CCCN(c2c(Cl)cncc2Cl)CC1	Pf growth 48h inconclusive, Pf growth 96h inconclusive
O=c1cc(-c2ccc(O)c(-c3c(O)cc(O)c4c(=O)cc(-c5ccc(O)cc5)oc34)c2)oc2cc(O)cc(O)c12	NS1 inh 10µM, Pf growth 48h inconclusive, Pf growth 96h inconclusive | NS1 inh valid inactive
CCN1C(=O)[C@H]2[C@@H](c3ccc(C)cc3)N3C(=O)N(c4cccc(C)c4)C(=O)[C@@]3(Cc3ccccc3)[C@H]2C1=O	Pf growth 48h inconclusive, Pf growth 96h inconclusive
COCCNc1cnn(-c2ccccc2)c(=O)c1Cl	NS1 inh inconclusive, Pf growth 96h inconclusive
O=C(CNC(=O)c1ccccc1Cl)NCC(c1cccs1)N1CCOCC1 (configuration not stated)	none (no result: NS1 inh)
Clc1ccc(-c2nnc(Sc3nc4ccccc4o3)c3ccccc23)cc1	none
CC1CCc2cc(F)cc3c(O)c(C(=O)NCc4ccco4)c(=O)n1c23 (configuration not stated)	none
COc1ccc(NC(=S)N(CCc2c(C)[nH]c3ccc(C)cc23)Cc2cccs2)cc1	NS1 inh 11.2µM | NS1 inh valid inactive
CC(C)CNC(=O)[C@H](Cc1ccccc1)NC(=O)c1cccs1	none
CC(O)/C=C/c1cccc[n+]1C (configuration not stated)	NS1 inh 12.6µM, Pf growth 48h inconclusive, Pf growth 96h inconclusive | NS1 inh valid inactive
COc1ccc(-c2nc(C#N)c(NCc3ccccc3Cl)o2)cc1	Pf growth 96h inconclusive (no result: SARS PLpro yeast)
C#CCOCCOCCOCCNc1nc(N2CCN(C(=O)[C@H]([C@@H](C)CC)n3cc(CCCCN)nn3)CC2)nc(N2CCN(C(=O)[C@H](CCCCN)n3cc(CCCC)nn3)CC2)n1	Pf growth 48h inconclusive (no result: NS1 inh)
Cc1cc(C)nc(SCC(=O)Nc2nc(-c3ccccc3)c(-c3ccccc3)o2)n1	Pf growth 96h inconclusive
COC(=O)c1ccc(C2C(C(=O)Nc3ccc(C)cc3C)=C(C)Nc3ncnn32)cc1 (configuration not stated)	NS1 inh 22.4µM (no result: Pf growth 48h) | NS1 inh valid inactive
Cn1cc([N+](=O)[O-])c(C(=O)n2cccn2)n1	NS1 inh inconclusive | NS1 inh valid inactive
